Inconclusive results are not listed. Activity calls are given as the source filed them. Calls follow the shape of the dose curve; as a rule, active = well fitted curve in the direction sought with a large enough effect; inconclusive = small, poorly fitted or top-dose-only effect, or another doubt; inactive = no such curve, though single readings can be large; an effect the other way counts as inactive or inconclusive.
Molecular target: Ubiquitin carboxyl-terminal hydrolase 1 (Homo sapiens) (UniProt O94782)
Assay: Inhibitors of USP1/UAF1: Pilot qHTS (AID 504865);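 also: rhodamine fluorescence freed from ubiquitin-rhodamine substrate followed over time; top concentration of the series differs between compounds; nearly all actives have a fitted effect of over 35% in size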
Details: purified USP1/UAF1, Ub-rhodamine cleavage fluorescence; series mostly up to 54.9 µM
In short: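 In 50mM HEPES pH 7.8 containing 0.5mM EDTA, 1mM TCEP, 0.1 mg/ml BSA and 0.01% Tween-20, 1nM USP1/UAF1 is exposed to compound for 15 min, then Ub-Rho (150nM final) is added and fluorescence is read over time.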

Chain of Ubiquitin carboxyl-terminal hydrolase 1 (Homo sapiens) (O94782 whole entry, looked up): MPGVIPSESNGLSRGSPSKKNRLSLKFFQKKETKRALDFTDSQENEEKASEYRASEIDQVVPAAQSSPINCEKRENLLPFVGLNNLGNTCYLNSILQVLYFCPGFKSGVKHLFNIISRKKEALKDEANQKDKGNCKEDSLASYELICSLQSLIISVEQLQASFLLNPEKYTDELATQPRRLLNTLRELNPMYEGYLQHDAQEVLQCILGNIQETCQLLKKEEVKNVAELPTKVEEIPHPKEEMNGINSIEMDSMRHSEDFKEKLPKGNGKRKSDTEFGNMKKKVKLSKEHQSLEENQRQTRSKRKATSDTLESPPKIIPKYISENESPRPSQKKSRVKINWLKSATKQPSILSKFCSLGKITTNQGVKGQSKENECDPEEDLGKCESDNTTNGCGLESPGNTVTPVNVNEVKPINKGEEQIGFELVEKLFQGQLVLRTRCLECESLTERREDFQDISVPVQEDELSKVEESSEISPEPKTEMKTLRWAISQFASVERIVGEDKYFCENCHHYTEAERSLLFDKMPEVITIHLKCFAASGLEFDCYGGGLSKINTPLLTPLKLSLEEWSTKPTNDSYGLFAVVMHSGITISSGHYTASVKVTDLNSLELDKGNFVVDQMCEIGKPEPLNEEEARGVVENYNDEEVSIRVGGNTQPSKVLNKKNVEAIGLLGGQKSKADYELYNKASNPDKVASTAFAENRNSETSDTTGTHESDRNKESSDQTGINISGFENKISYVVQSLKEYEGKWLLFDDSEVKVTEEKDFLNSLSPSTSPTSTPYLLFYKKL

Potency, inactive:
Cc1nc2cncnc2n(C2CC2)c1=O
COc1ccc2[nH]cc(CCNc3ncnc4ccc(-c5cccnc5)cc34)c2c1
Cn1c(=O)c(-c2ccc(Cl)cc2)nc2cnc(N3CCOCC3)nc21
CN(C)c1ncc2nc(-c3ccccc3)c(=O)n(Cc3ccc(F)cc3)c2n1
COc1ccc(Oc2ncc3nc(-c4ccc(Cl)cc4)c(=O)n(C[C@H]4CCCO4)c3n2)cc1
COc1ncc2nc(-c3ccc(F)cc3)c(=O)n(C)c2n1
CN1CCN(c2ncc3nc(-c4cc(F)cc(F)c4)c(=O)n(Cc4cccs4)c3n2)CC1
CCNc1ncc2nc(-c3ccccc3)c(=O)n(Cc3cccs3)c2n1
CN1CCN(c2ncc3nc(-c4ccc(Cl)cc4)c(=O)n(-c4ccccc4)c3n2)CC1
CN1CCN(c2ncc3nc(-c4ccc(F)cc4)c(=O)n(Cc4cccs4)c3n2)CC1
CNc1nc(-c2ccccc2CN(C)C)nc2ccccc12
COCCNc1ncnc2ccc(-c3cccnc3)cc12
COc1cccc(Cn2c(=O)c(-c3cccc(C#N)c3)nc3cnc(N4CCN(C)CC4)nc32)c1
COc1cccc(Cn2c(=O)c(-c3cc(F)cc(F)c3)nc3cnc(N(C)C)nc32)c1
COc1cccc(Cn2c(=O)c(-c3cc(F)cc(F)c3)nc3cnc(N4CCN(C)CC4)nc32)c1
COc1cccc(Nc2ncc3nc(C)c(=O)n(Cc4cccs4)c3n2)c1
CN1CCN(c2cc(-c3ccoc3)ncn2)CC1
CN(C)c1ncnc2ccc(-c3ccoc3)cc12
CCNc1ncc2nc(-c3cn(C)c4ccccc34)c(=O)n(Cc3cccc(OC)c3)c2n1
COc1ccc(-c2nc3cnc(Oc4cccc(Cl)c4)nc3n(C3CC3)c2=O)cc1
COc1ncc2nc(-c3cccs3)c(=O)n(CCc3ccccc3)c2n1

Test system: not listed separately
Assay: Primary qHTS for small molecule stabilizers of the endoplasmic reticulum resident proteome: Secreted ER Calcium Modulated Protein (SERCaMP) assay (AID 1508630)
Details: SH-SY5Y GLuc-SERCaMP (Gaussia luciferase released on ER calcium loss) secretion, thapsigargin, luminescence; series mostly up to 38.4 µM
In short: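 GLuc-SERCaMP-expressing SH-SY5Y cells, pretreated 16 h with compound, are challenged with thapsigargin to empty ER calcium stores; after 4 h, coelenterazine is added directly to the medium and luminescence is imaged.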

Potency, inactive:
FC(F)(F)c1ccccc1-c1nccc(NCc2cccs2)n1
CN1CCN(c2ncc3ncc(=O)n(C[C@H]4CCCO4)c3n2)CC1
COCCn1c(=O)c(-c2cccc(C#N)c2)nc2cnc(Oc3ccccc3)nc21
CS(=O)(=O)Nc1cccc(-c2ccc3ncnc(Nc4ccccc4)c3c2)c1
FC(F)(F)c1ccccc1-c1nc(NCc2cccs2)c2ccccc2n1
c1ccc(CNc2ncnc3ccc(-c4cccnc4)cc23)cc1
COc1ccc(-c2nc3cnc(N4CCN(C)CC4)nc3n(Cc3cccs3)c2=O)cc1
COCCn1c(=O)cnc2cnc(Nc3cccc(OC)c3)nc21
COCCn1c(=O)cnc2cnc(Nc3ccccc3)nc21
CN1CCN(c2ncc3nc(-c4cc(F)cc(F)c4)c(=O)n(CCc4ccccc4)c3n2)CC1
O=c1c(-c2ccc(Cl)cc2)nc2cnc(N3CCNCC3)nc2n1Cc1cccs1
O=c1c(-c2ccc(F)cc2)nc2cnc(N3CCNCC3)nc2n1C1CC1
COc1ccc(-n2c(=O)c(-c3ccc(Cl)cc3)nc3cnc(N4CCNCC4)nc32)cc1
COCCNc1ncnc2ccc(-c3cccc(OC)c3)cc12
O=c1c(-c2ccc(Cl)cc2)nc2cnc(N3CCOCC3)nc2n1-c1ccccc1
CN(C)c1ncc2nc(-c3ccc(F)cc3)c(=O)n(Cc3ccc(F)cc3)c2n1
COc1ccc(-c2nc3cnc(Oc4ccccc4)nc3n(CCC#N)c2=O)cc1
COc1cccc(Nc2ncc3nc(CCc4ccccc4)c(=O)n(C)c3n2)c1
Cc1nc2cncnc2n(C2CC2)c1=O
COc1ccc2[nH]cc(CCNc3ncnc4ccc(-c5cccnc5)cc34)c2c1
Cn1c(=O)c(-c2ccc(Cl)cc2)nc2cnc(N3CCOCC3)nc21
CN(C)c1ncc2nc(-c3ccccc3)c(=O)n(Cc3ccc(F)cc3)c2n1
COc1ccc(Oc2ncc3nc(-c4ccc(Cl)cc4)c(=O)n(C[C@H]4CCCO4)c3n2)cc1
COc1ncc2nc(-c3ccc(F)cc3)c(=O)n(C)c2n1
CN1CCN(c2ncc3nc(-c4cc(F)cc(F)c4)c(=O)n(Cc4cccs4)c3n2)CC1
CCNc1ncc2nc(-c3ccccc3)c(=O)n(Cc3cccs3)c2n1
CN1CCN(c2ncc3nc(-c4ccc(Cl)cc4)c(=O)n(-c4ccccc4)c3n2)CC1
CN1CCN(c2ncc3nc(-c4ccc(F)cc4)c(=O)n(Cc4cccs4)c3n2)CC1
CNc1nc(-c2ccccc2CN(C)C)nc2ccccc12
COCCNc1ncnc2ccc(-c3cccnc3)cc12
COc1cccc(Cn2c(=O)c(-c3cccc(C#N)c3)nc3cnc(N4CCN(C)CC4)nc32)c1
COc1cccc(Cn2c(=O)c(-c3cc(F)cc(F)c3)nc3cnc(N(C)C)nc32)c1
COc1cccc(Cn2c(=O)c(-c3cc(F)cc(F)c3)nc3cnc(N4CCN(C)CC4)nc32)c1
COc1cccc(Nc2ncc3nc(C)c(=O)n(Cc4cccs4)c3n2)c1
CN1CCN(c2cc(-c3ccoc3)ncn2)CC1
CN(C)c1ncnc2ccc(-c3ccoc3)cc12
CCNc1ncc2nc(-c3cn(C)c4ccccc34)c(=O)n(Cc3cccc(OC)c3)c2n1
COc1ccc(-c2nc3cnc(Oc4cccc(Cl)c4)nc3n(C3CC3)c2=O)cc1
COc1ncc2nc(-c3cccs3)c(=O)n(CCc3ccccc3)c2n1
